# Source: PubChem BioAssay AID686978 (National Center for Advancing Translational Sciences (NCATS), 2013)
# About 64,000 (15%) of roughly 420,000 compounds were called active. About 27% were inconclusive and are not listed. The list is a sample of the results. A number with no mark means an inactive call. The call rests on the fitted dose curve; in most records, active means well fitted inhibition curve with a large enough effect; inconclusive means small, poorly fitted or top-dose-only effect; inactive means flat fitted curve, though single readings scatter.
# Assay: qHTS for Inhibitors of human tyrosyl-DNA phosphodiesterase 1 (TDP1): qHTS in cells in absence of CPT; further: nearly all actives have a fitted effect of over 55% in size
# Conditions: DT40 Tdp1-/- hTDP1 cells, no CPT, ATP luminescence, 48 h; activity change, negative = growth inhibition: at 46.2 µM (top of the series)
# Outline: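 Cells were dispensed at 400 per well, compounds added by pin tool, plates incubated ≥48 hr at 37 °C, then CellTiter-Glo added for 30 min at room temperature before luminescence reading. Line: DT40 Tdp1-/- complemented with hTDP1; camptothecin omitted.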
# On the % scale 0 is the no-effect control and ±100 the full control effect; potency means the concentration at half of the fitted maximal effect.
SMILES,"activity change, negative = growth inhibition [%]",Potency
CC(C)NS(=O)(=O)c1ccc(OCC(=O)Nc2ccc3c(c2)OCCO3)cc1,-0.099,–
CCOC(=O)C(Sc1ncc(C#N)c(N)n1)C(C)C (stereo not given),-16.3,–
COc1ccc2nc(Nc3nc4cc5c(cc4s3)OCCO5)sc2c1,-11.8,–
Cc1ccc(OCc2n[nH]c(=S)n2-c2ccccc2)cc1,-14.7,–
Cc1ccc(OCCCC(=O)Nc2ccc(N3CCOCC3)cc2)cc1,-18.3,–
COc1c(C)cc(C(=O)C2CCCN(S(=O)(=O)c3c(C)noc3C)C2)cc1C (stereo not given),–,16.4 µM (active)
CCOC(=O)Cc1ncccc1C(=O)Nc1ccc(OC)cc1,-8.44,–
COc1ccc(Cn2cccc(NC(=O)Nc3ccc(C#N)cc3)c2=O)cc1,-24.5,–
CCOC(=O)N1CCC(NC(=O)c2cnn3ccccc23)CC1,-5.98,–
CCOc1cc(N2CCOCC2)c(OCC)cc1NC(=O)COc1cccc2cccnc12,–,10.3 µM (active)
Cc1ccc(S(=O)(=O)NC(=O)c2cccc(C)c2)cc1,0.889,–
COC(=O)c1cc(C)sc1NC(=O)CC1Nc2ccccc2NC1=O (stereo not given),-15.1,–
Cn1ncc(Br)c1C(=O)NC1CCCC1,-4.22,–
COc1ccc2oc(=O)c(-c3cn4c(n3)sc3cc(OC)ccc34)cc2c1,-13.4,–
COc1ccc(C(=O)N(C)CC(O)c2ccccc2)cc1OC1CCN(C(C)=O)CC1 (stereo not given),18.6,–
O=C(NCCc1c[nH]c2ccccc12)C1CCN(Cc2ccc(Br)cc2)CC1,–,16.4 µM (active)
CN(C)/C=C/C(=O)c1cnc2sccn2c1=O,1.42,–
Cc1cc(S(=O)(=O)N2CCOCC2)ccc1OCC(=O)N1CCOCC1,-12.2,–
O=C(Cc1ccccn1)c1ccc(O)cc1O,-10.7,–
CN(C(=O)CSc1nnc(C2CC2)n1C)C1CCCc2ccccc21 (stereo not given),6.04,–
COC(=O)C1=C(C(=O)OC)C2(OC1c1ccc(Br)cc1)C(=O)c1ccccc1C2=O (stereo not given),9.73,–
Cc1cccc(OCC(=O)OCC(=O)Nc2ccc(Cl)cn2)c1,-2.9,–
COc1ccc(CNC(=O)C2CC(c3ccc(C(F)(F)F)cc3)=NO2)cc1 (stereo not given),–,11.6 µM (active)
Cc1[nH]c(N)nc(=S)c1CCCNc1ccccc1,–,16.4 µM (active)
CCCCNc1c(-c2cccc(Sc3ccc(OC)cc3)c2)nc2ccccn12,–,20.6 µM (active)
CC(=O)NC(=S)Nc1ccc(NC(=S)NC(=O)c2ccc([N+](=O)[O-])cc2)cc1,-11,–
COc1ccc(NC(=O)N2CCCn3nc(C)cc32)cc1OC,-3.6,–

SMILES,"activity change, negative = growth inhibition [%]",Potency
COc1ccc(N2CCN(C(=O)c3ccccc3NC(=O)C3=C(C)OCCS3)CC2)cc1,-29.7,–
Cc1cccc(C)c1NC(=O)C(Cl)C(=O)c1ccccc1 (stereo not given),–,7.31 µM (active)
CO[C@H]1O[C@@H]2O[C@@]3(C)CC[C@@H]4[C@@H](C)CC[C@@H]([C@H]1C)[C@@]24OO3,–,0.891 µM (active)
CCOc1cc(-c2cc(-c3ccc(NC(C)=O)cc3)nc(N)c2C#N)ccc1O,–,20.6 µM (active)
COc1ccc(CC(=O)NCc2nnc(SCC(=O)Nc3nccs3)n2C)cc1,14.7,–
Cn1c(=O)c2c(SCC(=O)N3CCOCC3)nc(C3CC3)nc2n(C)c1=O,-17.1,–
COc1ccc(C)cc1NC(=O)CNCc1cccs1,-1.9,–
CCn1ccnc1CN(C)C(=O)c1ccc2nc(Cc3ccc(OC)cc3)oc2c1,-4.12,–
Cn1sc(=O)c2cc(S(=O)(=O)NC3CC3)ccc21,–,10.3 µM (active)
O=C(NCc1cccc(Cl)c1)C1=CC=CN2CCS(=O)(=O)N=C12,26.7,–
CCO[C@H]1OC(C(=O)N2CCCCCCC2)=C[C@@H](c2ccc(C(F)(F)F)cc2)[C@@H]1CCCO,–,20.6 µM (active)
NS(=O)(=O)c1ccc(NC(=S)N2CCCC2)cc1,17.6,–
CCn1c(/C=N/NC(=O)c2ccc(OC)cc2)nc2ccccc21,–,16.4 µM (active)
O=C(O)c1ccc(S(=O)(=O)c2ccccc2)s1,–,inactive
COc1ccc(CN2CCN(Cc3cn(C)nc3-c3ccccc3)CC2CCO)c(C)c1C (stereo not given),–,18.4 µM (active)
Nn1c(SCC(=O)Nc2nccs2)nncc1=O,-5.81,–
CN(CCC#N)c1ccc(C=O)cc1,-5.8,–
Cc1ccc(NC(=O)CSc2nc(CSc3ccc(C)cc3)cc(=O)[nH]2)cc1,-1.55,–
COc1ccc([N+](=O)[O-])cc1-c1nc2ccccc2nc1-c1ccccc1,-35.9,–
COc1ccc(C(=O)NNC(=O)c2cnccn2)cc1[N+](=O)[O-],-8.01,–
COc1ccc(OC)c(NC(=O)c2cnn(-c3ccccc3Cl)c2NC(=O)c2ccco2)c1,-17.9,–
CCCNC(=O)c1ccc(N2CCC3(CC2)CC(c2ccc(Cl)cc2)=NO3)c([N+](=O)[O-])c1,–,20.6 µM (active)
COc1cccc(CN2CCNC(=O)C2CC(=O)N(C)CCc2ccccn2)c1 (stereo not given),5.47,–
COc1ccccc1OCCOc1ccc(/C=N/n2cnnc2)cc1,-6.26,–
COc1cc(NC(=S)NCc2ccco2)c(OC)cc1Cl,-6.81,–
COc1ccc(-c2nc3nc(C)cc(C)n3c2Nc2c(C)cccc2C)cc1,–,18.4 µM (active)
Cn1cccc1/C=C1\SC(=S)N(NC(=O)c2ccc(Cl)cc2)C1=O,-13.3,–

SMILES,"activity change, negative = growth inhibition [%]",Potency
CC[C@]12c3[nH]c4cc(CCC(=O)N(C)C)ccc4c3CCN1C(=O)[C@@H](CC(=O)NCc1ccco1)C[C@@H]2C(=O)N1CCN(C(=O)c2ccco2)CC1,-10.2,–
Cc1ccc(-c2nnc3ccc(SCC(N)=O)nn23)cc1,-27,–
CC(Sc1ncnc2c1cnn2-c1ccccc1)C(=O)Nc1ccc(N2CCOCC2)cc1 (stereo not given),-1.88,–
O=C(CSc1c2c(nc3ccc(Cl)cc13)CCCC2)NCc1ccco1,–,18.4 µM (active)
O=C(Cn1nc(Cc2cccnc2)c2ccccc2c1=O)NCC1CCCO1 (stereo not given),-3.45,–
O=C(CCC(=O)N1CCN(S(=O)(=O)c2ccccc2)CC1)NC1CCCc2ccccc21 (stereo not given),-23.6,–
NC(=O)Nc1ccc(C(=O)OCC(=O)NC2CCCc3ccccc32)cc1 (stereo not given),-9.68,–
Cc1csc(/N=C/N(C)C)c1C#N,-18,–
CC(C)NC(=O)CSc1nnc(COc2ccccc2Cl)o1,0.313,–
COc1ccc(OC)c(C2C3=C(N=c4s/c(=C\c5cccc(O)c5)c(=O)n42)c2ccccc2CC3)c1 (stereo not given),–,25.9 µM (active)
CCCC(=O)N=c1sc2cccc(F)c2n1C,-6.66,–
Cc1ccc(Oc2cc(NC(=O)CCCn3nc(C)c([N+](=O)[O-])c3C)cc([N+](=O)[O-])c2)cc1,–,18.4 µM (active)
Cc1oc2ncn(CC(C)C)c(=O)c2c1C(=O)N1CCN(c2ccccc2F)CC1,-26.2,–
COc1cc([N+](=O)[O-])ccc1NC(=S)N1CCN(c2ccccn2)CC1,-15.4,–
CC(=O)c1ccc(NC(=O)C2CC(=O)Nc3nc4ccccc4n32)cc1 (stereo not given),-8.52,–
CC1(C)CC2CC(C)(CN2c2ncnc3ccc(Br)cc23)C1 (stereo not given),–,3.26 µM (active)
COc1ccccc1C(=O)NCCC(=O)NC(C)CCc1ccccc1 (stereo not given),-17.9,–
COc1ccccc1-n1nnnc1SCC(=O)NC(=O)Cc1ccccc1,9.83,–
COc1ccc(CCNS(=O)(=O)c2ccc(Cl)s2)cc1OC,-25.5,–
NC(=O)c1sc2nc3c(c(-c4ccccc4)c2c1N)CCC3,–,13 µM (active)
CCOC(=O)N1CCN(C(=O)Cn2cnc3ccccc3c2=O)CC1,-7.54,–
Oc1cc2c(cc1O)CN(C(=S)NCCc1ccc(Cl)cc1)CCC2,–,8.91 µM (active)
Cc1ccn2cc(-c3nonc3C)cc2c1,-17.3,–
Cc1ccc(-n2ncc(C(=O)NC3CC3)c2C2CCN(C(=O)OC(C)(C)C)CC2)c(C)c1,-18.3,–
COc1cccc(CNc2nc(NCc3cccs3)nc3ccsc23)c1,–,10.3 µM (active)
CNC(=O)N1c2ccccc2C=Cc2ccccc21,-7.48,–
O=C1NC[C@H](CCCCN2C[C@H](Cc3ccccc3)N(Cc3ccccc3)C(=O)C2=O)N(CCc2ccc(O)cc2)C1=O,-1.84,–

SMILES,"activity change, negative = growth inhibition [%]",Potency
Cc1ccsc1C1C(C#N)=C(N)OC2=C1C(=O)CC(C)(C)C2 (stereo not given),-19.9,–
COc1ccc2c(CC(=O)NNC(=O)c3ccccc3F)coc2c1,-3.08,–
CCOC(=O)C1(C(F)(F)F)N=C(N(C)C)OC(N(C)C)=N1,-2.16,–
COc1ccc(CC(=O)Nc2c3c(nn2-c2cccc(Cl)c2)CS(=O)C3)cc1 (stereo not given),-24.1,–
CCOC(=O)N1CCN(C(=O)C[C@@H]2C[C@@]3(C(=O)OC)CC(C)(C)CC=C3N(Cc3ccco3)C2=O)CC1,–,18.4 µM (active)
C[N+]1(CC(=O)c2cccs2)CCOCC1,-7.74,–
COc1ccc([C@H]2CC(=O)C[C@@H](CCn3cc(CC4CCCC4)nn3)O2)cc1,-23.7,–
CCOC(=O)C1CCCN(C(=O)c2cccc3ccccc23)CC1 (stereo not given),-29.7,–
NS(=O)(=O)c1ccc(CCNC(=O)c2ccc(Cl)cc2[N+](=O)[O-])cc1,-6.5,–
CCNC(=S)N1CCC(c2nc3cc(C)c(C)cc3[nH]2)CC1,-14.5,–
Cc1nc2nc(C)c(NS(=O)(=O)c3ccc(C(C)(C)C)cc3)c(=O)n2[nH]1,-14.5,–
CC(=O)c1ccc(NC(=O)C(C)OC(=O)c2ccc(NS(=O)(=O)c3ccc4[nH]c(=O)[nH]c4c3)cc2)cc1 (stereo not given),8.98,–
CCOC(=O)c1ccccc1NC(=O)c1sc2nc(-c3ccc(F)cc3)cn2c1C,-0.672,–
O=C(CSCc1ccccc1)N1CCc2ccccc21,-12.2,–
Cc1ccccc1OCC(=O)NNC(=O)c1cc(S(=O)(=O)N(C)C)ccc1N1CCCC1,-22.5,–
CS(=O)(=O)c1ccc2nc(NC(=O)c3ccc(Cl)nc3)sc2c1,-20,–
CCCCCCCCCCOC(=O)C[N+](C)(C)CC1CCCCC1O (stereo not given),-24.1,–
O=C(CCN1C(=O)c2ccncc2C1=O)Nc1cc(F)ccc1F,2.57,–
COCCn1cnc2c1c(=O)n(CC(=O)NN)c(=O)n2Cc1ccccc1,22,–
CC(NC(=O)C(=O)Nc1nccs1)c1ccccc1 (stereo not given),-1.11,–
CCCCn1c(N)c(N(CC(C)C)C(=O)c2cccc(S(=O)(=O)N3CCN(C(C)=O)CC3)c2)c(=O)[nH]c1=O,-2.87,–
COc1ccc(C(C(O)C(=O)c2c[nH]c3ccccc23)N2CCN(c3ccccc3)CC2)cc1 (stereo not given),–,25.9 µM (active)
Cc1ccc(NC2CCCN(C(=O)CCC3(C)CC3)C2)cc1C (stereo not given),-29.4,–
O=C(O)/C=C/c1ccc(OCCCF)cc1,7.32,–
